Several values for one entry are separate records, joined by “and”; a condition that tells them apart may be missing. Equal entries are not always repeated. In all, about 290,000 compounds went through this assay and about 260 (0.09%) were called active. This is one part of a sample in which actives are shown more often than they occur. Measured potencies and affinities stand elsewhere. Unmarked numbers belong to inactive results. Cut-off read from the data, not from the text of the source: active = inhibition above about 50%; inactive = the rest.
molecular target: Kappa-type opioid receptor (Homo sapiens) (UniProt P41145); assay: kappa opioid receptor blockers – cell-based, luminescence, uHTS (AID 1778); details: KOR beta-arrestin recruitment, antagonist mode, active compounds read high; at 10 µM unless noted
Sequence (P41145 whole entry, looked up): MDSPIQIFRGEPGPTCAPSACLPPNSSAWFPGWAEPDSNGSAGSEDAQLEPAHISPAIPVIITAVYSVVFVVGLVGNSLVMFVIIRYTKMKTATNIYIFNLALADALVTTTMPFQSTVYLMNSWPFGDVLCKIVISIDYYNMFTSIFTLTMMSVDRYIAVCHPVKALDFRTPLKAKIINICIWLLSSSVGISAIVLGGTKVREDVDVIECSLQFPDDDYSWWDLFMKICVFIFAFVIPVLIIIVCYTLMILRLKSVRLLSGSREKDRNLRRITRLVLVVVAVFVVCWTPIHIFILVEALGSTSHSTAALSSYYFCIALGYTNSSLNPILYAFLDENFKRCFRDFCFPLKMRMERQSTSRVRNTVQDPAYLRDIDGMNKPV

Compound | inhibition
CCOc1ccc(-c2nc(C#N)c(NCC3CCCO3)o2)cc1 (configuration not stated) | 10.1%
COc1ccc(N2CCN(C(=O)C(=O)c3c(C)n(C)c4ccccc34)CC2)cc1 | -32.2%
Cc1ccc(C(=O)CC(=O)c2ccccc2)cc1 | -30.1% [at 20 µM]
Cc1nnc(Sc2cc(NCCO)c([N+](=O)[O-])c3nonc23)s1 | 17.1%
CCC(C(=O)NCc1cccs1)n1nc(C)n2c(cc3occc32)c1=O (configuration not stated) | -9.9%
C/C(=N\NC(=O)COc1ccccc1-c1ccccc1)c1cccnc1 | -42.8%
Cc1cc(=S)nc(-c2ccccn2)[nH]1 | -17.8%
Cc1ccccc1N(C(=O)Cn1nnc(-c2cccs2)n1)C(C(=O)NCCC(C)C)c1ccco1 (configuration not stated) | 23.7%
Cc1cccc(Cc2cnc(N3C(=N)SC(c4ccccc4)C3=O)s2)c1 (configuration not stated) | -7.2%
CC(C)C(=O)NNC(=O)c1ccccn1 | 13.4%
Cc1nn(-c2ccc(N3CCCCC3)nn2)c(C)c1CCC(=O)Nc1ccc(F)c(F)c1 | -31.5%
Cc1ccc(N=Nc2ccc(O)c3ncccc23)cc1 | -2.4%
CSC(=S)N/N=C(\C)c1ccc(Br)cc1 | 46.1%
COc1ccc(NC(=O)c2ccccc2)cc1NS(=O)(=O)c1ccc(F)cc1 | -5%
C/C(=N\Nc1nc2ccccc2[nH]1)c1ccccn1 | 91.3% (active)
N=C1S/C(=C\c2ccco2)C(=O)N1c1nccs1 | 71% (active)
O=[N+]([O-])c1ccccc1S(=O)(=O)Nc1ncccn1 | -24.4%
CC(Oc1ccc(Br)cc1)C(=O)NCc1ccccn1 (configuration not stated) | -23.9% [at 20 µM]
Nc1cc(=O)[nH]c(SCC(=O)Nc2cc([N+](=O)[O-])ccc2Cl)n1 | 15.1%
COc1ccccc1N(CC(O)COc1ccccc1)S(=O)(=O)c1ccccc1 (configuration not stated) | 25.7%
CCN1C(=O)c2ccccc2S(=O)(=O)c2ccc(C(=O)N3CCOCC3)cc21 | 16.4%

Compound | inhibition
CCCN(CCC)CC(O)Cn1cc(/C=C/C(=O)c2ccccc2)c2ccccc21 (configuration not stated) | 19%
O=C(N/N=C/c1ccoc1)c1cc(Br)ccc1O | -13.2%
CC1(C)CC(=O)C(N=Nc2cccc(S(=O)(=O)N3CCOCC3)c2)=C(O)C1 | -0.5%
COc1cc(C=O)ccc1OCCSc1ccc(Cl)cc1 | 16.4%
Oc1csc(Cc2nc(-c3ccc(-c4ccccc4)cc3)cs2)n1 | 3.4%
Cc1sc2nc(C3CC3)nc(N3CCN(C(=O)c4ccccc4F)CC3)c2c1C | 4.1%
O=S(=O)(Nc1cccc2cccnc12)c1ccccc1 | 99.6% (active)
Cc1cccc(N(C(=O)c2snc(C(N)=O)c2N)C(C(=O)NC2CCCC2)c2ccncc2)c1 (configuration not stated) | 12.2%
C(=N\Nc1nc(-c2cccnc2)nc2ccccc12)/c1ccccc1 | -5.2%
C(=C\CSc1ncn[nH]1)/CSc1ncn[nH]1 | 0.4%
CC(=O)Nc1ccc(S(=O)(=O)NC2(C(F)(F)F)C(=O)Nc3c2c(=O)[nH]c(=O)n3Cc2ccco2)cc1 (configuration not stated) | 16.3%
Cc1ccc(N(C(=O)CNC(=O)c2ccco2)C(C(=O)NCC2CCCO2)c2ccccc2)cc1 (configuration not stated) | -12.5%
COCCN=c1scc(-c2cc(OC)c(OC)c(OC)c2)n1/N=C/c1c(C)[nH]c2ccccc12 | 26.6%
CCOc1ccc(C(=O)NC2CC3CCCC(C2)N3CC(C)C)cc1 (configuration not stated) | -39%
CC(C(=O)O/N=C(\N)c1ccccn1)c1ccc([N+](=O)[O-])cc1 (configuration not stated) | -1.4%
NC(=S)N=Nc1c(O)[nH]c2ccccc12 | 18.5%
Cc1ccc(C)n1-n1c(C)nc2scc(-c3ccccc3)c2c1=O | -3.4%
O=[N+]([O-])c1c(Nc2ccc(O)cc2)cc(Cl)c2nonc12 | 104% (active)
O=C1CC(C2CCCO2)C(=O)N1c1ccc(Cl)c(Cl)c1 (configuration not stated) | -15.9% [at 20 µM]
COC(=O)C1=C(C(=O)OC)[C@@H]2N(C)c3ccc(OC)cc3[C@@]23C[C@@H](C(=O)OC)N(C(=O)c2cccs2)C3=N1 | -29.4% [at 20 µM]
NC(=S)Nc1ncc(C(F)(F)F)cc1Cl | -71.5% [at 20 µM]

Compound | inhibition
COc1ccc(C2=NN(C(=O)c3cccs3)C(c3ccccc3OC)C2)cc1OC (configuration not stated) | 3.2%
O=C(c1ccc(-c2ccccc2)cc1)c1ccc([N+](=O)[O-])cc1 | -69.2%
O=C(O)CSc1cccc2cccnc12 | -59.2% and -13%
Oc1[nH]c2ccccc2c1C=Nc1ccc2c(c1)OCCO2 | 0.8%
COc1ccccc1N1CCN(C(=O)c2cnn3cccnc23)CC1 | 24.4%
CCOC(=O)N1CCN(C(=O)COc2cccc3c2CCN(Cc2cccc(C)c2)C3=O)CC1 | 8%
COc1ccc(/C=C(/C(=O)c2cccs2)N2C=CC=CC2=C(C#N)C#N)cc1 | -7.8%
FC(F)(F)c1cnc(N2CCCN(C(=S)Nc3ccccc3)CC2)c(Cl)c1 | -20.9%
O=C(O)/C(=C/c1ccco1)c1ccccc1 | -9.6%
O=C(NCCc1nnc2ccc(N3CCCCCC3)nn12)c1ccccc1 | -2.6%
Oc1ccc(Nc2ccnc3cc(Cl)ccc23)cc1 | 25.2%
CSc1sc2ccccc2[n+]1CCCS(=O)(=O)[O-] | 21.2%
O=C(C(Sc1ccccc1)c1ccc(Br)cc1)N1CCOCC1 (configuration not stated) | 20.5%
Cn1ccnc1SCc1nc2c(cnn2-c2ccccc2)c(=O)[nH]1 | -17.7%
O=C(COC(=O)c1c(F)cccc1F)NCCNC(=O)COC(=O)c1c(F)cccc1F | -58.8%
Cc1ccc(C(=O)N[C@@H](C)CN2C3=NC[C@H](C(C)C)N3C[C@H]2Cc2ccc(O)cc2)cc1Br | 19.2%
CCOc1ccc(/C=C2/SC(=S)N(C(C(=O)O)c3ccccc3)C2=O)cc1OCC (configuration not stated) | -34.9%
CN(C)S(=O)(=O)c1cccc(C(=O)Nc2cc(Cl)ccc2O)c1 | -1.5%
CCOC(=O)Cc1[nH]nc2c1C(Cc1ccccc1)C(C#N)=C(N)O2 (configuration not stated) | -4.1%
Cc1c(NCc2cc(Cl)cc(Cl)c2O)c(=O)n(-c2ccccc2)n1C | 22.8%

Source: PubChem BioAssay AID1778 (Sanford-Burnham Center for Chemical Genomics, 2009)
